A number with no mark means an inactive call. Activity calls are given as the source filed them. Calls follow the shape of the dose curve; as a rule, active = well fitted curve in the direction sought with a large enough effect in the repeat runs; inconclusive = weak or mixed curves; inactive = flat fitted curve, though single readings scatter.
Assay: qHTS assay to test for compound auto fluorescence at 535 nm (green) in HepG2 cells (AID 720675)
Conditions: green autofluorescence 485/535 nm, 1 h; series mostly up to 91.3 µM; fluorescence, % of fluorescein control: at the top concentration
Text: National Center for Advancing Translational Sciences [NCATS]
NIH Chemical Genomics Center [NCGC]
U.S. Environmental Protection Agency [EPA]
National Institutes of Environmental Health Sciences [NIEHS]
National Toxicology Program [NTP]
U.S. Food and Drug Administration [FDA]
Compound auto fluorescence often interferes with screening of the compound library against various biological targets and signaling pathways. Some of these compounds may have fluorophoric properties. Such properties may interfere with the assay outputs resulting in false positives and/or negatives. To decrease such complications and ensure the compound activities are relevant in terms of biological response, the Tox21 10K compound library was screened for auto fluorescence.
From the fluorophores used as reporter signals in our screening assays, the auto fluorescence equivalencies of compounds against three fluorophores have been evaluated: Triamterene, Fluorescein and Rose Bengal sodium for blue, green and red fluorescence, respectively. The fluorescence intensities were measured using Excitation/Emission wavelengths at 405/460nm, 485/535nm and 540/590nm for blue, green and red labels, respectively. This assay includes the green fluorescence data.
Tox21 Assay Protocol Summary:
2,000 HepG2 cells in 5 uL of culture medium (MEM containing 10% FBS) per well were dispensed into black wall/clear bottom 1536-well plates using a Multidrop Combi Dispenser (ThermoFisher Scientific, Waltham, MA). The assay plates were incubated overnight at 37 C to allow cell attachment to the well bottom, followed by the transfer of 23 nL compound or DMSO vehicle by a pintool work station (Kalypsys , San Diego, CA). After the assay plates were incubated for 1 hr at 37 C and 5% CO2, fluorescence intensities in the assay plates were measured by an Envision (PerkinElmer, Shelton, CT) plate reader using three labels for measuring blue, green and red fluorescence at […] 460, 535 and 590 nm respectively.
% is scaled to controls: 0 for no effect and ±100 for the full control effect.

Structure (SMILES)	fluorescence, % of fluorescein control	Potency
CCOc1ccc2ccccc2c1C(=O)N[C@@H]1C(=O)N2[C@@H]1SC(C)(C)[C@@H]2C(=O)O	-0.0692% [at 18.6 µM]	
C=CC(=O)Nc1cc2c(Nc3ccc(F)c(Cl)c3)ncnc2cc1OCCCN1CCOCC1	0.0113% [at 46 µM]	
CC(C)CCOC(=O)/C=C/c1ccccc1	-0.0308%	
CCCCN(CCCC)CC(O)c1cc(Cl)cc2c1-c1ccc(Cl)cc1/C2=C/c1ccc(Cl)cc1 (stereo not given)	0.0116% [at 46 µM]	
COc1cc(C)ccc1O	0.22%	
Oc1cc(Cl)cc(Cl)c1Cl	-0.0564% [at 95.7 µM]	
CC(C)OC(=O)C(O)(CC(=O)O)CC(=O)O	-0.0263%	
CCN(CC)c1ccc2c(-c3ccc(S(=O)(=O)O)cc3S(=O)(=O)[O-])c3ccc(=[N+](CC)CC)cc-3oc2c1	4.61% [at 95.7 µM]	
Cc1ccc(C(=O)O)cc1	0.0092% [at 95.7 µM]	
CNC(=O)c1ccccc1Sc1ccc2c(/C=C/c3ccccn3)n[nH]c2c1	-0.0077% [at 46 µM]	
CC(C)=CCC1=C(O)c2ccccc2C(=O)C1=O	-0.325%	
O=[N+]([O-])c1cccc(C(F)(F)F)c1	0.0172%	
C=CCn1c(=O)n(CC=C)c(=O)n(CC=C)c1=O	-0.103%	
CCCCCC/C=C\CCCCCCCC(=O)O	-0.0111%	
COC(=O)c1ccccc1C	0.251%	
OC1CCCc2ccccc21 (stereo not given)	0.0502%	
OCCN1CCN(CCCN2c3ccccc3Sc3ccc(C(F)(F)F)cc32)CC1	0.0225% [at 46 µM]	
CC(C)CCCCCOC(=O)CCS	-0.0305%	
O=C(O)c1cc(=O)c2ccccc2o1	0.0106% [at 46 µM]	
CC/C=C\CCCCCO	-0.0228%	

Structure (SMILES)	fluorescence, % of fluorescein control	Potency
CCN(CCN)c1cccc(C)c1		inactive
O=C(/C=C/c1ccc(O)c(O)c1)O[C@@H](C(=O)O)[C@@H](OC(=O)/C=C/c1ccc(O)c(O)c1)C(=O)O	-0.0667%	
CN1CCCCC1CCN1c2ccccc2Sc2ccc(S(C)=O)cc21 (stereo not given)		inactive
O=S(=O)(O)c1ccc(N=Nc2c(O)ccc3ccccc23)cc1	-0.165%	
C#C[C@]1(O)CC[C@H]2[C@@H]3[C@H](C)CC4=C(CCC(=O)C4)[C@H]3CC[C@@]21C	-0.0571% [at 46 µM]	
COc1cc(/C=C/c2ccccc2)oc(=O)c1	-0.0457% [at 95.7 µM]	
CN1CCC[C@@H]1CCO[C@](C)(c1ccccc1)c1ccc(Cl)cc1	0.0233% [at 46 µM]	
CCO[Si](OCC)(OCC)OCC	0.0092% [at 95.7 µM]	
[Cu+]	-0.103%	
C[Si](Cl)(c1ccccc1)c1ccccc1	-0.0595%	
COC(=O)Nc1nc2ccc(C(=O)c3ccccc3)cc2[nH]1	0.0492% [at 18.6 µM]	
OC[C@H]1O[C@H](O[C@H]2O[C@H](CO)[C@@H](O)[C@H](O)[C@H]2O)[C@H](O)[C@@H](O)[C@@H]1O	-0.0007%	
CC(C(=O)O)c1ccc2c(c1)[nH]c1ccc(Cl)cc12 (stereo not given)	0.0152% [at 46 µM]	
O=C(O)c1cc(N=Nc2ccc([N+](=O)[O-])cc2)ccc1O	-0.0916%	
Nc1ccc(Oc2ccc(Cl)cc2)cc1	0.001%	
CCO[C@@H]1O[C@H](C(COCc2ccccc2)OCc2ccccc2)[C@H](OCc2ccccc2)[C@H]1O (stereo not given in full)	-0.0707% [at 18.6 µM]	
O=c1c(O)c(-c2ccc(O)cc2O)oc2cc(O)cc(O)c12	0.936%	
NC(=S)NC(N)=S	-0.196%	
CN1CCN2c3ccccc3Cc3ccccc3C2C1 (stereo not given)	-0.0722% [at 46 µM]	
COc1cccc(OC)c1C(=O)O	-0.0669%	
